Here are results for six compounds from PubChem BioAssay.

One test addresses Albumin (Bos taurus) (UniProt P02769). The test is described as follows: bovine serum albumin binders on microarray, profiling panel, artefact control for SMM control protein annotation, biochemical, small-molecule microarray, Alexa647 label, 635/667 nm fluorescence (AID 1118).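 Further: score merges 667 nm emission intensity and signal-to-noise per printed compound spot.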 The following applies: BSA-A647 binding, fluorescence 635 nm, higher = more signal.
A short description of test [1]: small-molecule microarray binders of probe aXIP, primary screen, biochemical, NeuroSMM set, 635/667 nm fluorescence (AID 1119).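 Further: probe is the protein aXip251-270 applied at 1 µg/mL to compound-printed slides; binding of probe to printed compounds measured as 667 nm fluorescence plus signal to noise.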 To be noted: higher = more signal, called active from +8 up or from −8 down.
Test [2] in a line: small-molecule binders of probe aNOTCH3, primary screen, biochemical, small-molecule microarray, 635/667 nm fluorescence (AID 1120).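 Further: probe is a biotin-tagged antibody raised against NOTCH3 rather than NOTCH3 protein; score merges spot fluorescence near 667 nm with spot signal to noise.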 To be noted: higher = more signal.
Test [3] in a line: small-molecule binders of probe aNOTCH2, primary screen, biochemical, small-molecule microarray, 635/667 nm fluorescence (AID 1121).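 Further: score merges feature fluorescence read at 667 nm with its signal to noise.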 The following applies: higher = more signal.
Test [4] has as its target Carbonic anhydrase 2 (Homo sapiens) (UniProt P00918). The test can be described thus: CAII small-molecule binders, profiling panel, biochemical, small-molecule microarray, Alexa647-labelled CAII (AID 1122). To be noted: CAII-A647 binding fluorescence, higher = more signal.
Test [5] in a line: COS7 lysate on small-molecule microarray, probe aHis, 635 nm (AID 1123).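 Further: z-score combines 667nm fluorescence intensity with signal-to-noise per printed compound spot.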 To be noted: COS7 cell lysate, fluorescence, higher = more signal.
The nature of test [6]: compound binding in COS7 lysate, probe aLAP1, primary screen, cell lysate, small-molecule microarray (AID 1124).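 Further: lysate comes from COS7 cells expressing LAP1 and is applied at 0.3 µg/mL; score merges spot fluorescence near 667 nm with signal-to-noise over triplicate slides.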 To be noted: probe aLAP1, fluorescence, higher = more signal.
A further test has as its system Sam68 (KHDRBS1). The test is described as follows: Sam68 small-molecule binders, primary screen, biochemical, small-molecule microarray, 635 nm fluorescence (AID 1125).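 Further: score merges 667 nm channel intensity with signal to noise over triplicate slides.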 The following applies: small-molecule microarray binding, higher = more signal.
For test [7], the system named is Chordin-like protein 2 (CHRDL2). The test can be described thus: CHRDL2 small-molecule binders, primary screen, biochemical, small-molecule microarray, 635 nm fluorescence (AID 1126).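 Further: printed compound slides probed with Chrdl2 protein at 4 µg/mL for 1 h at 4 C; score merges 667 nm emission intensity with signal to noise over three replicate slides.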 To be noted: small-molecule microarray binding, fluorescence 635 nm; higher = more signal.
Test [8] concerns the target Concanavalin-A (Canavalia ensiformis) (UniProt P02866). The test can be described thus: ConA small-molecule binders, primary screen, artefact control for SMM control protein annotation, biochemical, small-molecule microarray, Alexa647 label, 635 nm (AID 1127).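 Further: z combines 667 nm emission intensity with signal-to-noise across three replicate slides.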 To be noted: ConA-A647 binding fluorescence, higher = more signal.
A short description of test [9]: anti-His antibody binders, primary screen, artefact control for SMM control protein annotation, biochemical, small-molecule microarray, 635 nm fluorescence (AID 1128).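 Further: score merges feature fluorescence with signal-to-noise for each printed compound spot.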 To be noted: anti-His Alexa647 antibody binding, higher = more signal.
Test [10] relates to Human papillomavirus type 1a E7 protein (residues 1-88). The test can be described thus: HPV1a E7 small-molecule binders, primary screen, biochemical, small-molecule microarray, residues 1-88, 635 nm (AID 1129). To be noted: small-molecule microarray binding, fluorescence 635 nm; higher = more signal.
Test [11] deals with Focal adhesion kinase 1 (Homo sapiens) (UniProt Q05397). The test is described as follows: small-molecule microarray binders of FAK, primary screen, biochemical, 635/667 nm fluorescence, BSA, DTT (AID 1130).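 Further: composite of spot emission at 667 nm and signal to noise over triplicate slides.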 The following applies: PTK2 binding, 635 nm fluorescence, higher = more signal.
Test [12] deals with Fibrinogen (Alexa647-labelled). The test is described as follows: fibrinogen binders on compound microarrays, profiling panel, artefact control for SMM control-protein annotation, biochemical, small-molecule microarray, 635/667 nm fluorescence (AID 1131).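 Further: z-score merges 667 nm fluorescence with per-spot signal-to-noise over triplicate slides.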 To be noted: fibrinogen-A647 binding fluorescence, higher = more signal.
Test [13] has as its target Follistatin (Homo sapiens) (UniProt P19883). The test is described as follows: follistatin binders on small-molecule microarrays, primary screen, biochemical, small-molecule microarray, 635/667 nm fluorescence (AID 1132). The following applies: FST binding, 635 nm fluorescence, higher = more signal.
Test [14] concerns the target Fibroblast growth factor 2 (Homo sapiens) (UniProt P09038). The test can be described thus: FGF2 binders on small-molecule microarrays, primary screen, biochemical, small-molecule microarray, 635/667 nm fluorescence (AID 1133). To be noted: small-molecule microarray binding, FGF2, fluorescence 635/667; higher = more signal.
Test [15] can be described thus: mitochondrial membrane potential change in A549 cells, profiling panel, cell-based, JC-1 fluorescence, basal, 24 h, 100 nL (AID 1138).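 Further: A549 lung adenocarcinoma cells under basal conditions with no added stimulus; test concentration not given here.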 The following applies: higher = more signal.
The subject of a further test is Lefty1. The test is described as follows: Lefty1 binders on small-molecule microarrays, primary screen, biochemical, small-molecule microarray, 635/667 nm fluorescence (AID 1139). The following applies: small-molecule microarray binding, fluorescence 635/667; higher = more signal.
In test [16] the test system is wheat germ agglutinin (Triticum aestivum), Alexa647-labelled. The test is described as follows: wheat germ agglutinin binders on compound microarrays, profiling panel, artefact control for SMM control-protein annotation, biochemical, small-molecule microarray, 635/667 nm fluorescence (AID 1140).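 Further: score merges 667 nm feature emission with signal to noise over triplicate slides.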 The following applies: WGA-A647 binding, 635 nm fluorescence, higher = more signal.

Test [17] has as its target Luciferin 4-monooxygenase (Photinus pyralis) (UniProt P08659). The test can be described thus: firefly luciferase enzyme inhibitors, primary screen, biochemical, luminescence, purified enzyme, 2006 set (AID 1141).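 Further: cell-free assay with purified firefly luciferase at 100 ng per well in PBS; test concentration not given here.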 To be noted: SteadyGlo luminescence, 30 min, higher = more signal, called active from +8 up or from −8 down.

The structures appear in SMILES notation. Calls of active or inactive are those of the source.

Chain of Focal adhesion kinase 1 (Homo sapiens) (Q05397 whole entry, looked up): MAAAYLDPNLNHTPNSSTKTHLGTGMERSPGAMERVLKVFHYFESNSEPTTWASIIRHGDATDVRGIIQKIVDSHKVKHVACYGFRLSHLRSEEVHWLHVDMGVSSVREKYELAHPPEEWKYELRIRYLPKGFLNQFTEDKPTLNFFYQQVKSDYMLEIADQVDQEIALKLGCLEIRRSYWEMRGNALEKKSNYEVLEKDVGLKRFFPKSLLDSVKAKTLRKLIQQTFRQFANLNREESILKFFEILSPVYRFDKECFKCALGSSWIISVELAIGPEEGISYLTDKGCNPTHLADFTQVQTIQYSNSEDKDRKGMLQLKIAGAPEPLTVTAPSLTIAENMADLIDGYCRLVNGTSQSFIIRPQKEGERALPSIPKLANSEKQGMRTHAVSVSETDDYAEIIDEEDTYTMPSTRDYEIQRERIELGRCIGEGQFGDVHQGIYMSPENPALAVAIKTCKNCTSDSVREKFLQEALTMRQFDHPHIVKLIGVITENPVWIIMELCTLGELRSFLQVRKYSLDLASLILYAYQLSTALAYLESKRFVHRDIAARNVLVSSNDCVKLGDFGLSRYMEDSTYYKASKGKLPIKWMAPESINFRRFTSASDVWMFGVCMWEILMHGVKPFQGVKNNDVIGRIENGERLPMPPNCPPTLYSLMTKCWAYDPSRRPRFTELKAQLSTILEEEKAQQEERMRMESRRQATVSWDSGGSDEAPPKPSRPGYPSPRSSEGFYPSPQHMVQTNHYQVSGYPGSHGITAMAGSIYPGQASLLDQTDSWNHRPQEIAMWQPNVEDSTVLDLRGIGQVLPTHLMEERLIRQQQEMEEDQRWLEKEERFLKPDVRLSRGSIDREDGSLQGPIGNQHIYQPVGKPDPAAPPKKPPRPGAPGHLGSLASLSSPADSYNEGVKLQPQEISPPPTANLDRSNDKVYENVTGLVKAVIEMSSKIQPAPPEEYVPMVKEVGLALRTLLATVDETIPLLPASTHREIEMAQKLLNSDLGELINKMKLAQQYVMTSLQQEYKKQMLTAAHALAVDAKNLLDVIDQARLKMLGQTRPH
Chain of Follistatin (Homo sapiens) (P19883 whole entry, looked up): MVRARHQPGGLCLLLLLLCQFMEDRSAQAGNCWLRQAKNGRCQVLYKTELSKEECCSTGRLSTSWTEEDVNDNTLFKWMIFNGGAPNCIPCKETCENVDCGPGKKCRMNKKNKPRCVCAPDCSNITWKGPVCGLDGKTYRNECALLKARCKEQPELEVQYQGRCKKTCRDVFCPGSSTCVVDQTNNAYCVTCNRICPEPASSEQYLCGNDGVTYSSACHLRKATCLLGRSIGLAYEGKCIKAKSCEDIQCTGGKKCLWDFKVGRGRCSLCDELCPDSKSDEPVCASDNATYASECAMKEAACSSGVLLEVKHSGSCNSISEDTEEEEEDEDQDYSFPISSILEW
Chain of Concanavalin-A (Canavalia ensiformis) (P02866 whole entry, looked up): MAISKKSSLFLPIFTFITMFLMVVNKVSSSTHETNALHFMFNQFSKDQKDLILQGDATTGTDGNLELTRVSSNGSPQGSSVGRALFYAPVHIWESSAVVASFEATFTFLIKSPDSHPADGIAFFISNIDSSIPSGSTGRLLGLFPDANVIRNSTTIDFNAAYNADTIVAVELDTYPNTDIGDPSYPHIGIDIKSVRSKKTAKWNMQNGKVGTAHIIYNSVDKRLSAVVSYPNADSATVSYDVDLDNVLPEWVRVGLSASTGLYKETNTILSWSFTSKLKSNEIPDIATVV
Chain of Fibroblast growth factor 2 (Homo sapiens) (P09038 whole entry, looked up): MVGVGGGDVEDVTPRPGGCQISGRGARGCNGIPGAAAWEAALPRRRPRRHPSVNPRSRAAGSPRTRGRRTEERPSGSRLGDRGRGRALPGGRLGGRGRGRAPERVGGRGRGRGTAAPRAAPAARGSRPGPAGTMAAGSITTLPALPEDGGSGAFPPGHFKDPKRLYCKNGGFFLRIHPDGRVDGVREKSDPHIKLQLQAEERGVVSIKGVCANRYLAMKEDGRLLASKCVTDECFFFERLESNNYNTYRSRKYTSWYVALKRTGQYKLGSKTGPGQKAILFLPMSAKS
Chain of Luciferin 4-monooxygenase (Photinus pyralis) (P08659 whole entry, looked up): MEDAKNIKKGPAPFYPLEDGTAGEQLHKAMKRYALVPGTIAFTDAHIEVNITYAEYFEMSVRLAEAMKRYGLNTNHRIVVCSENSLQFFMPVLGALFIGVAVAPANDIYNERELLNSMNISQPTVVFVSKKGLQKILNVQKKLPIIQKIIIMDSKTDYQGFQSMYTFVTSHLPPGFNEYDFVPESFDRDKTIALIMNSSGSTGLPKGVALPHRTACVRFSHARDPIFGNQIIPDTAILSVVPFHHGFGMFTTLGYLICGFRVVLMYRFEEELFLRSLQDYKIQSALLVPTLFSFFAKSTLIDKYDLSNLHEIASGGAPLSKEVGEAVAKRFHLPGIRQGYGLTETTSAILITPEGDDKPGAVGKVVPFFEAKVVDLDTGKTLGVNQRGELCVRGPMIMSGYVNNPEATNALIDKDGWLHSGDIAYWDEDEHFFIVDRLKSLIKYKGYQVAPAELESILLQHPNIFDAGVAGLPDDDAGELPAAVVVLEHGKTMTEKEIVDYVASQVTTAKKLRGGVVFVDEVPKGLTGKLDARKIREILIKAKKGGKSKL
Chain of Albumin (Bos taurus) (P02769 whole entry, looked up): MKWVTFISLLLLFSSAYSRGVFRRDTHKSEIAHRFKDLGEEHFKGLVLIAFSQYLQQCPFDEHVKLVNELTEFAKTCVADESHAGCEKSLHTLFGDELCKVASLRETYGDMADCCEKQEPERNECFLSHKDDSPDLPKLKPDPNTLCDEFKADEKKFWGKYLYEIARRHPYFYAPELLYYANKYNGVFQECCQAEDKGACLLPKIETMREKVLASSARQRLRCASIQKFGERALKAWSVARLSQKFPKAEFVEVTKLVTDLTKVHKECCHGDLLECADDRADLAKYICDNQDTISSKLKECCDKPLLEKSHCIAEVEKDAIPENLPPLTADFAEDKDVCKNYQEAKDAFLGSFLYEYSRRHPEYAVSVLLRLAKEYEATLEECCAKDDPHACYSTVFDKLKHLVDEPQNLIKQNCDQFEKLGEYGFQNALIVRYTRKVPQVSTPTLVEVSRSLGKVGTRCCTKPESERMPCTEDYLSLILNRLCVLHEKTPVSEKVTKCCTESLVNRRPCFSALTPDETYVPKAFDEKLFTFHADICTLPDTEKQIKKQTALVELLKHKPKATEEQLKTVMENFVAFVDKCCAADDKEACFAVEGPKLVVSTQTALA

For the compound `COCCOC(=O)N1C(=O)[C@@]2(c3cc(C#CCNC(N)=O)ccc31)[C@H](c1ccc(OCCO)cc1)N1[C@H](c3ccccc3)[C@H](c3ccccc3)OC(=O)[C@H]1[C@@H]2C(=O)Nc1nc2ccccc2s1`, the composite z-score is -0.76 with Albumin (Bos taurus); -0.124 in [2]; -0.126 in test [3]; 0.277 in test [4]; 0.447 in [5]; 0.338 in test [6]. Further, the composite z-score is 0.289 in the test with Sam68 (KHDRBS1); 0.903 in test [7]; 0.915 in [8]; 0.0799 in test [9]; -0.393 in test [10]; 0.0616 in test [11]. The composite z-score is 0.398 in test [12]; 1.28 in [13]; 0.779 in [14]; 0.83 with Lefty1; 0.755 in test [16]. The composite Z-score in [1] is -0.0202 (inactive). For the same compound, the z-score is -2.32 in [15] and -3.42 (inactive) in test [17].

In the case of `CC1CC/C=C\[C@H]2OC34C=CCN(Cn5nnc6ccccc65)C(=O)[C@H]3N(C(C)CO)C(=O)[C@@H]4C2C(=O)O1` (stereo not given in full), the composite z-score was -0.178 in the test with Albumin (Bos taurus); -0.1 in test [2]; -0.189 in test [3]; 0.797 in [4]; -0.0502 in test [5]; 0.0114 in test [6]. For the same compound, the composite z-score was -0.579 in the test with Sam68 (KHDRBS1); -0.764 in test [7]; -0.309 in [8]; 0.52 in test [9]; -1.01 in test [10]; -0.305 in test [11]. Also, the composite z-score in test [12] was -0.559; in [13], -0.491; in [14] it was -1.01; in the test on Lefty1, -0.328; in test [16], -0.462. Further, the composite Z-score in test [1] is -0.105 (inactive). The values for the z-score in test [15] and in test [17] were 0.417 and -0.223 (inactive), respectively.

As to `C=CC[C@]1(C(=O)O)N=C(c2ccc(OCCCO)cc2)O[C@H]1c1ccccc1N=[N+]=[N-]`, the composite z-score with Albumin (Bos taurus) is 0.548; in test [2], 0.0807; in test [3] it was -0.159; in [4] it was 0.668; in test [5], 1.45; in [6] it was 1.24. Further, the composite z-score is 0.0203 in the test on Sam68 (KHDRBS1); -0.37 in test [7]; 0.642 in [8]; 0.258 in test [9]; -0.171 in [10]; 0.0806 in test [11]. Further, the composite z-score in test [12] is -0.17; in [13] it was -0.0493; in [14], -0.124; in the test with Lefty1, -1.09; in test [16], 0.0828. The composite Z-score in test [1] was 0.0407 (inactive). Also, the figures for the z-score in test [15] and in test [17] were 1.28 and -12.3 (active), respectively.

On to `COc1ccc(-c2cc3c(c(-c4ccccc4)n2)[Si](C(C)C)(C(C)C)O[C@H]3c2ccccc2)cn1`, for which the composite z-score is 0.843 in the test with Albumin (Bos taurus); 0.201 in test [2]; -0.0349 in test [3]; -0.0177 in [4]; 0.263 in [5]; -0.0375 in [6]. Further, the composite z-score with Sam68 (KHDRBS1) was 0.723; in test [7], 0.288; in [8], 0.165; in test [9] it was -0.614; in test [10], 0.438; in [11] it was -0.142. The composite z-score in [12] is 0.0413; in [13], 0.758; in test [14], 0.343; with Lefty1, 0.506; in [16] it was -0.0707. Besides, the composite Z-score in test [1] is 0.0861 (inactive). For the same compound, the results for the z-score in test [15] and in [17] were 0.136 and 0.167 (inactive), respectively.

In the case of `CCOC(=O)C[C@H]1[C@H](OC(=O)Cc2ccc3c(c2)OCO3)[C@@H](NC(=O)c2ccc3ccccc3c2)c2cc(OCCCO)ccc2N1C(=O)Cc1ccc(OC)cc1`, the composite z-score with Albumin (Bos taurus) was 0.897; in test [2], 0.0284; in test [3] it was -0.0846; in test [4] it was 0.0553; in [5] it was 1.54; in [6], -0.333. The composite z-score with Sam68 (KHDRBS1) was 0.952; in test [7], 0.472; in test [8] it was 0.684; in [9] it was -0.708; in test [10] it was 0.836; in test [11], 0.211. Moreover, the composite z-score came out at 0.561 in [12]; 0.413 in test [13]; 0.441 in [14]; 0.55 in the test with Lefty1; 0.353 in [16]. In addition, the composite Z-score in test [1] is 0.563 (inactive). In addition, the z-score in [15] was 0.751; in [17] it was -0.953 (inactive).

Take `CO[C@H]1O[C@H](CO)[C@@H](OC(=O)CCc2ccccc2)[C@@H]2OC(=O)[C@H](Cc3cccc(Br)c3)C/C=C/C[C@@H](Cc3cccc(Br)c3)C(=O)O[C@@H]12`: the composite z-score with Albumin (Bos taurus) was 0.803; in test [2], -0.15; in test [3] it was -0.114; in [4], 0.76; in [5], 1.04; in test [6], 0.0054. For the same compound, the composite z-score was 0.7 with Sam68 (KHDRBS1); -1.41 in [7]; 0.014 in test [8]; 0.345 in test [9]; 0.399 in test [10]; -0.0961 in [11]. The composite z-score was 0.0162 in [12]; -1.19 in [13]; -0.706 in test [14]; -0.752 with Lefty1; 0.978 in test [16]. Further, the composite Z-score in test [1] is 0.258 (inactive). In addition, the z-score is 0.309 in [15] and -1.07 (inactive) in test [17].
